Results reported in PubChem BioAssay.
Values joined by “and” are separate entries in the source; they are usually repeats but may differ in a detail not shown here. Equal entries are not always repeated. Active and inactive are the calls of the source.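 Rule for the calls, unless noted: active = luciferase signal above three times the same-plate solvent-only control wells; inactive = the rest.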

system: not listed separately; assay: blockers of cellular phospholipid synthesis – cell-based, LOPAC library, screen 4, primary screen (AID 1347384; call rule not given here); settings: animal cells, phospholipid biosynthesis inhibition screen; at 10 µM

| SMILES | outcome |
| --- | --- |
| O=c1c(-c2ccc(O)cc2)coc2cc(O)ccc12 | inactive |
| NC(=O)c1cccc(N)c1 | inactive |
| O=C(O)c1cc([N+](=O)[O-])ccc1NCCCc1ccccc1 | inactive |
| CCOC(=O)C1=C(O)C(=O)N(Cc2ccccc2)C1 | inactive |
| CC(CCc1ccc(O)cc1)NCCc1ccc(O)c(O)c1 (stereo not given) | inactive |
| CCN1CCCC1CNC(=O)c1cc(S(N)(=O)=O)ccc1OC (stereo not given) | inactive |

system: not listed separately; assay: MELAS cybrid and Rieske KO viability enhancers – cell-based, MELAS cybrids, Rieske KO mouse fibroblasts, CellTiter-Glo, primary screen (AID 1508586;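 active = mean z-score across replicates of 1.96 or higher in either the MELAS or the Rieske mutant cell line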;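 note: z relative to plate mean and SD of compound and empty wells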); settings: MELAS cybrid survival, low glucose, CellTiter-Glo 48 h; stronger effect = higher value

| SMILES | z-score |
| --- | --- |
| O=c1c(-c2ccc(O)cc2)coc2cc(O)ccc12 | -0.189 (inactive) |
| NC(=O)c1cccc(N)c1 | -0.453 (inactive) and -0.332 (inactive) |
| CC(CCc1ccc(O)cc1)NCCc1ccc(O)c(O)c1 (stereo not given) | 0.557 (inactive) and -0.473 (inactive) |
| CCN1CCCC1CNC(=O)c1cc(S(N)(=O)=O)ccc1OC (stereo not given) | -0.0383 (inactive) and -0.359 (inactive) |

same assay, conditions: Rieske KO mouse fibroblast survival, low glucose, CellTiter-Glo 72 h

| SMILES | z-score |
| --- | --- |
| O=c1c(-c2ccc(O)cc2)coc2cc(O)ccc12 | -0.724 |
| NC(=O)c1cccc(N)c1 | 0.178 and -0.721 |
| CC(CCc1ccc(O)cc1)NCCc1ccc(O)c(O)c1 (stereo not given) | -0.00496 and 0.199 |
| CCN1CCCC1CNC(=O)c1cc(S(N)(=O)=O)ccc1OC (stereo not given) | 0.0677 and 0.0684 |

target: NAD(+) hydrolase SARM1 (Homo sapiens) (UniProt Q6SZW1); assay: blocking NAD cleavage by SARM1 SAM-TIR – cell lysate, NAD-Glo luminescence (AID 1508614;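 active = compound whose remaining NAD level is above about 45 nM, limit read from the data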;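 note: higher remaining NAD means stronger inhibition of SARM1 NADase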); settings: SAM-TIR HEK293T lysate NADase, at 1 µM, stronger effect = higher value
Sequence (Q6SZW1 whole entry, looked up): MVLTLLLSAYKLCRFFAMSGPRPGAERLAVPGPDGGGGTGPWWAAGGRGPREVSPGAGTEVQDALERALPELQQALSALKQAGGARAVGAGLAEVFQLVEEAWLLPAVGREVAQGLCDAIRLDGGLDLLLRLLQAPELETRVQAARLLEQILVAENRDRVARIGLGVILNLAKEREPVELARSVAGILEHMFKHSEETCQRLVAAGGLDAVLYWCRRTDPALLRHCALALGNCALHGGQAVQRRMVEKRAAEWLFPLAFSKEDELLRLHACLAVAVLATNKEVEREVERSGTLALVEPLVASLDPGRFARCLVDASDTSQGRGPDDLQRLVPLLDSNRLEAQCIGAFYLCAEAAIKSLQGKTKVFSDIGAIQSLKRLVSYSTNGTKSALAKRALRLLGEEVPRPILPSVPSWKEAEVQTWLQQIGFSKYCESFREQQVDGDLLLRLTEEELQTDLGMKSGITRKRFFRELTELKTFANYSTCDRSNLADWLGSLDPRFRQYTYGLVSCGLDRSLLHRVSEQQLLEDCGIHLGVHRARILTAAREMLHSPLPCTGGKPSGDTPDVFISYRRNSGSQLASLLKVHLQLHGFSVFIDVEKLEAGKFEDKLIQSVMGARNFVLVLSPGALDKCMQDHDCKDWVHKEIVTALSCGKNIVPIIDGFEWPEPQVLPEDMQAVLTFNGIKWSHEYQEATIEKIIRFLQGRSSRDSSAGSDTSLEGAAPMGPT

| SMILES | remaining NAD |
| --- | --- |
| CCCC(=O)Nc1ncnc2c1ncn2[C@@H]1O[C@@H]2COP(=O)(O)O[C@H]2[C@H]1OC(=O)CCC | 10 nM (inactive) |
| CC(CCc1ccc(O)cc1)NCCc1ccc(O)c(O)c1 (stereo not given) | 10 nM (inactive) |
| CCN1CCCC1CNC(=O)c1cc(S(N)(=O)=O)ccc1OC (stereo not given) | 10 nM (inactive) |

target: Mitogen-activated protein kinase 7 (Homo sapiens) (UniProt Q13164); assay: Gal4-ERK5 driven luciferase induction – cell-based, HTS, primary screen (AID 1508626); settings: HeLa Gal4-ERK5 transactivation, 18 h, at 5 µM, stronger effect = higher value;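 note: luciferase driven by Gal4-ERK5 fusion binding five Gal4 sites before minimal TATA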
Sequence (Q13164 whole entry, looked up, the tested form may be a part): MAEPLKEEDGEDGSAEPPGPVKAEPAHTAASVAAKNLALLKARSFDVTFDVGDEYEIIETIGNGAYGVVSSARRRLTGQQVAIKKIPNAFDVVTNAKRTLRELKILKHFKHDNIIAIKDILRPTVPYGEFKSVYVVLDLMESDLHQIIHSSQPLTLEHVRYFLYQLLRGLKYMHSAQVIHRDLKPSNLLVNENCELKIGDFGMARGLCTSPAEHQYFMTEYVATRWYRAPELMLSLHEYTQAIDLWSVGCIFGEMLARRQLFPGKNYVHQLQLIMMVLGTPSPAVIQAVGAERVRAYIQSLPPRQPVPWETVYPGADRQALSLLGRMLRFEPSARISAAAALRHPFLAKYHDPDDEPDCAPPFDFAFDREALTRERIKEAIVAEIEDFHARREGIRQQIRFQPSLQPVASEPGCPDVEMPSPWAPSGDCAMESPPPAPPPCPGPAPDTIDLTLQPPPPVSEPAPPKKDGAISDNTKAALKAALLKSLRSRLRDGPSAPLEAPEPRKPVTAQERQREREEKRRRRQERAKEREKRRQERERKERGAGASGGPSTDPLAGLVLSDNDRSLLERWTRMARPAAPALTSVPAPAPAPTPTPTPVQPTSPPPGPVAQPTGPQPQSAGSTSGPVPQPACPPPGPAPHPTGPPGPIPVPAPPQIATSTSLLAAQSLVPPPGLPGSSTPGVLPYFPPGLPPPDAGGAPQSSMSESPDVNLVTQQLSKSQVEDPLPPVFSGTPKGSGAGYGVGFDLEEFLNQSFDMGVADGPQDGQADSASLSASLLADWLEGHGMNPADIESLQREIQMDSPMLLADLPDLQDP

| SMILES | luciferase signal |
| --- | --- |
| O=c1c(-c2ccc(O)cc2)coc2cc(O)ccc12 | 120 AU (inactive) |
| O=C(O)c1cc(=O)c2cccc(O)c2[nH]1 | 100 AU (inactive) |
| COc1c2ccoc2nc2c(OC)c(OCC(O)C(C)(C)O)ccc12 (stereo not given) | 28 AU (inactive) |
| NC(=O)c1cccc(N)c1 | 104 AU (inactive) |
| CC(C)=CCc1c2c(c3occ(-c4ccc(O)c(O)c4)c(=O)c3c1O)C=CC(C)(C)O2 | 108 AU (inactive) |
| O=c1c(O)c(-c2ccccc2)oc2cc(O)ccc12 | 264 AU (inactive) |
| C[C@@]12C(=O)OC(=O)[C@]1(C)[C@H]1CC[C@@H]2O1 | 52 AU (inactive) |
| C=C[C@@](C)(O)CCC1C(=C)C[C@H](O)C2C(C)(C)CCCC12C (stereo not given in full) | 64 AU (inactive) |
| CCCC(=O)Nc1ncnc2c1ncn2[C@@H]1O[C@@H]2COP(=O)(O)O[C@H]2[C@H]1OC(=O)CCC | 68 AU (inactive) |
| CC(C(=O)O)[C@H]1CCC2C3CC=C4C[C@@H](O)CC[C@]4(C)C3CC[C@@]21C (stereo not given in full) | 44 AU (inactive) |
| CC1(C)C=Cc2cc3ccc(=O)oc3cc2O1 | 56 AU (inactive) |
| CC(=O)c1c(O)c(C)c(O)c2c1OC1=CC(=O)C(C(C)=O)C(=O)C12C (stereo not given) | 80 AU (inactive) |
| O=C(O)c1cc2ccccc2[nH]1 | 36 AU (inactive) |
| O=C1C=CC(=C(c2ccc(O)cc2)c2ccc(O)cc2)C=C1 | 148 AU (inactive) |
| COc1c(OC)c2occc2c2oc(=O)ccc12 | 28 AU (inactive) |
| CC(CCc1ccc(O)cc1)NCCc1ccc(O)c(O)c1 (stereo not given) | 56 AU (inactive) |
| CON | 124 AU (inactive) |

| SMILES | luciferase signal |
| --- | --- |
| O=C(/C=C/c1ccccc1)c1ccc(O[C@@H]2O[C@H](CO)[C@@H](O)[C@H](O)[C@H]2O)cc1O | 76 AU (inactive) |
| COc1cc(OC)c2ccc(=O)oc2c1 | 64 AU (inactive) |
| Oc1cc(O)c2c(c1)O[C@H](c1cc(O)c(O)c(O)c1)[C@H](O)C2 | 172 AU (inactive) |
| Cc1ccc2c(c1)CC[C@H]1CC(=O)CC[C@]21C | 16 AU (inactive) |
| CC(=O)N[C@@H]1[C@@H](O)[C@H](O)[C@@H](CO)O[C@H]1O | 64 AU (inactive) |
| CC(=O)O[C@@H]1CC[C@@]2(C)C(C[C@@H](OC(C)=O)[C@@]3(C)C4=CC(=O)O[C@@H](c5ccoc5)[C@]4(C)CCC23)C1(C)C (stereo not given in full) | 56 AU (inactive) |
| CCN1CCCC1CNC(=O)c1cc(S(N)(=O)=O)ccc1OC (stereo not given) | 56 AU (inactive) |
| NC1(C(=O)O)CCCC1 | 76 AU (inactive) |
| NC1=NCCN1CC(=O)O | 48 AU (inactive) |
| CC1=CCc2c(cc3oc(C)cc(=O)c3c2O)OC1 | 16 AU (inactive) |
| COC(=O)c1c(C)cc(O)cc1O | 36 AU (inactive) |
| COC1=CC(=O)C=C(OC)C1=O | 112 AU (inactive) |
| N#Cc1ccc2c(c1)N(CCCN1CCC(O)CC1)c1ccccc1S2 | 96 AU (inactive) |
| O=C1c2ccc(O)c(O)c2C(=O)c2c(O)ccc(O)c21 | 76 AU (inactive) |
| COc1c2ccoc2c(OC)c2oc(=O)ccc12 | 432 AU (active) |
| O=c1[nH]c2cc(Cl)c(Cl)cc2[nH]c1=O | 40 AU (inactive) |
